MOR-DOR ag = agonists of OPRM1-OPRD1 heterodimerization, primary screen, cell-based, luminescence; 340,000 compounds, 0.3% hits; activation, % at 9.3 µM; cells; AID 504326, 2011; in the data active = activation above about 18%;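 note: 0% = vehicle-treated cells and 100% = reference agonist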
HTR5A ag = HTR5A agonists in luminescence cell assay, primary screen, counter-screen for OPRM1-OPRD1 heterodimer agonist project, full-deck HTS; 5-hydroxytryptamine receptor 5A (Homo sapiens), P47898; cell-based; activation, % at 9.3 µM; 340,000 compounds, 0.61% hits; in the data active = activation mostly above about 9.5%, no sharp cut-off; inactive = mostly below about 7.6%;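 note: 0% = cells with vehicle only and 100% = reference agonist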
Target sequence (P47898 whole entry, looked up): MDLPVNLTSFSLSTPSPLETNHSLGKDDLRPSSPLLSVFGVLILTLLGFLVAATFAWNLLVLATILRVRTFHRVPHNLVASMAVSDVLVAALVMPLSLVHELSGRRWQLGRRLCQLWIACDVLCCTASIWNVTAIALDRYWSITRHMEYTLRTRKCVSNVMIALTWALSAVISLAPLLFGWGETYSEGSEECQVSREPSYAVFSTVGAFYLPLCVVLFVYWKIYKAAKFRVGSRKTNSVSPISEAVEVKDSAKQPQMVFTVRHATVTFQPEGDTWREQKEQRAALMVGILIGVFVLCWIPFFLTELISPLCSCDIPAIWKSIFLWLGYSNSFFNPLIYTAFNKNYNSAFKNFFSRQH
OPRM1-OPRD1 inv = inverse agonists of MOR-DOR heterodimerization, primary screen, cell-based, luminescence | 340,000 compounds, 0.21% hits | Mu-type opioid receptor (Homo sapiens) + Delta-type opioid receptor (Homo sapiens), … | cell-based MOR-DOR heterodimer luminescence, inverse agonism | AID 504357, 2011 | inhibition, % at 9.3 µM; in the data active = inhibition above about 22%, passing the limit was not always enough;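 note: 0% = cells with DMSO and 100% = wells without cells with DMSO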
HTR5A inv ag = HTR5A inverse agonists in luminescence cell assay, primary screen, counter-screen for OPRM1-OPRD1 heterodimer inverse agonist project, full-deck HTS; HTR5A cell line, inverse agonism; inhibition, % at 9.3 µM; 340,000 compounds, 0.083% hits; 5-hydroxytryptamine receptor 5A (Homo sapiens), P47898; in the data active = inhibition mostly above about 23%, no sharp cut-off; inactive = mostly below about 18%;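 note: 0% = cells with DMSO and 100% = no-cell wells with DMSO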
An asterisk follows results filed as active; i = inactive. Rows were chosen to be rich in hits. Some 1.1% of all compounds tested hit in one or more screens of this group.

SMILES | MOR-DOR ag | HTR5A ag | OPRM1-OPRD1 inv | HTR5A inv ag
O=C(NCc1ccc(F)cc1)C1CCC(CNS(=O)(=O)c2cccs2)CC1 (stereo unspecified) | 4.2 | 14.2* | -26.3 | -23.4
O=C(CNS(=O)(=O)c1ccccc1)N1CCCC1 | -2.9 | 0.9 | 15.0 | 1.9
Cc1c(C(=O)OCC(=O)N(C)Cc2ccc(Cl)cc2)oc2ccccc12 | 0.5 | 1.8 | -1.8 | -4.5
COC(=O)c1cc(C(=O)c2cc(Br)ccc2O)coc1=N | 0.0 | 0.0 | 0.1 | 0.0
Cc1ccc(S(=O)(=O)N2CCc3cc4c(cc3C2C)OCCCO4)cc1 (stereo unspecified) | -3.2 | -0.4 | 16.6 | 24.4
COc1cccc(/C=C(/C(=O)OCC(=O)NC2CCCCCCC2)c2ccccc2)c1 | 3.3 | 1.8 | -16.8 | -4.6
O=C(NCCCO)c1c(O)c2cccc3c2n(c1=O)CCC3 | -2.5 | 1.9 | 14.2 | -7.5
Cc1cccc(-c2cc(C(=O)Nc3cccnc3)c3ccccc3n2)c1 | 5.3 | 0.1 | -36.6 | -11.9
C=CCOc1cccc(C(=O)/C=C2/C(=O)Nc3ccccc32)c1 | -2.5 | 4.1 | 11.2 | -14.6
CCc1ccccc1NS(=O)(=O)c1ccc(OC)c2ncccc12 | 4.0 | 9.2* | -20.6 | -34.6
COc1ccc(CCNC(=O)CCC(=O)N2CC(C)Oc3ccccc32)cc1OC (stereo unspecified) | -1.3 | -1.5 | 7.6 | -24.4
Cc1sc2nc[nH]c(=O)c2c1-c1ccc(Cl)cc1 | -2.2 | 1.9 | 11.4 | -0.2
NC(=O)c1ccc(NC(=O)c2cc(S(=O)(=O)N3CCCCC3)ccc2N2CCOCC2)cc1 | -2.6 | -0.8 | 10.4 | 2.1
Cc1cc(-c2nn(-c3ccccc3F)cc2CNCCc2cnc[nH]2)c(C)s1 | 143.6* | -3.1 | i | -8.8
O=C(NC(=S)Nc1c(Cl)ccc2nsnc12)c1ccccc1F | -1.4 | 10.1* | 6.9 | -7.2
CC(COc1ccc(/C=C/c2ccccc2)cc1)[N+](C)(C)C (stereo unspecified) | -1.5 | 3.3 | 8.2 | -1.2
O=C(O)CCC(=O)Nc1ccccc1C(=O)NCCc1ccccc1 | -1.7 | 11.5* | 8.7 | 20.2
C/C(=N/NS(=O)(=O)c1ccc(F)cc1)c1ccncc1 | 0.4 | 11.3* | -2.3 | -8.1
O=C(CNc1ccc(Br)cc1)c1ccccc1 | -2.6 | 1.2 | 13.4 | -18.1
Cc1cc(-n2c(SCC(=O)NCc3cccs3)nc3n[nH]c(C)c3c2=N)ccc1Cl | 2.2 | 11.8* | -11.8 | -23.2
CCC(Oc1ccccc1)C(=O)Nc1ccccc1OC (stereo unspecified) | 2.1 | 1.9 | -12.2 | -10.4
COc1cccc(-c2nc(CS(=O)(=O)CC(=O)Nc3cc(F)ccc3F)c(C)o2)c1 | 0.5 | 10.7* | -2.3 | -13.6
COc1ccccc1N(CC(=O)NCCSc1ccccn1)S(=O)(=O)c1ccccc1 | 1.2 | 12.0* | -9.9 | -47.0
CCCCn1c(SCC(=O)Nc2sc3c(c2C(N)=O)CCC3)nnc1-c1ccccc1 | 2.2 | 13.6* | -12.9 | -25.2
Cc1ccc(-c2nnc3c(C(F)(F)F)nc4ccccc4n23)cc1 | -4.0 | 1.8 | 20.1 | -4.6
SMILES | MOR-DOR ag | HTR5A ag | OPRM1-OPRD1 inv | HTR5A inv ag
CCN(CC)S(=O)(=O)c1ccc(C(=O)NCC2(N3CCOCC3)CCCCC2)cc1 | -5.0 | -0.7 | 19.2 | 10.3
CS(=O)(=O)N1CCN(C2C3CC4CC(C3)CC2C4)CC1 (stereo unspecified) | 0.7 | -3.1 | -3.7 | 9.0
O=C(CCl)N=c1sccn1Cc1cccc2ccccc12 | 73.7* | 72.6* | -395.8 | -20.7
COc1ccc(CCNC(=O)CNCCc2ccc(F)cc2)cc1 | -2.9 | -2.0 | 13.5 | 7.7
CC(C)C[C@@H](CC#N)N1CCN(Cc2ccccc2)CCC1=O | -4.8 | -0.6 | 22.1 | 10.4
CCSc1ccc([C@@H]2[C@H]3C(=O)N(C)C(=O)[C@H]3[C@]3(C(=O)OC)CCCCN23)cc1OC | -2.4 | 0.8 | 13.4 | 4.8
O=C(CSc1nncn1-c1cccnc1)Nc1cccc(C(F)(F)F)c1 | 0.3 | 5.9 | -1.8 | -38.0
CC(C)c1ccc(OCC(=O)NNC(=S)NC(=O)c2cccs2)c(Br)c1 | -3.1 | 11.8* | 16.4 | 1.4
Cc1cc(-c2ccccc2)nc(N/N=C/c2cccnc2)n1 | 0.0 | 11.0* | -0.1 | -27.1
O=C(c1cc2ccccc2o1)N1CCN(Cc2ccc3c(c2)OCO3)CC1 | -2.7 | 11.2* | 8.9 | -10.6
Cc1ccc2oc(/N=C(\N)NC(=O)C3CC3)nc2c1 | 1.6 | 5.8 | -8.0 | -15.2
O=C(Nc1cccc(C(F)(F)F)c1)Nc1ccc2[nH]c(=O)[nH]c2c1 | 2.8 | 12.7* | -12.5 | -47.7
Cc1cc(Nc2nc3ccccc3nc2Cl)n(-c2ccc([N+](=O)[O-])cc2)n1 | -1.3 | -8.0 | 7.9 | 37.9*
Cc1nn(-c2ccccc2)c(N)c1N=Nc1ccc(Cl)cc1 | 0.8 | 10.8* | -5.9 | -29.8
CC(C)c1ccc(OCC(O)CNC(C)c2ccccc2)cc1 (stereo unspecified) | 4.0 | 11.7* | -18.0 | -41.5
CC1(C)Cc2c(c(N3CCOCC3)nc3snc(NC(=O)c4ccccc4)c23)CO1 | 1.5 | 11.9* | -8.7 | -34.2
NCCc1c(-c2ccccc2)n(-c2ccccc2)c2ccccc12 | 8.1 | 14.3* | -41.6 | -10.3
CC(C)C[C@@H](CN1CCC[C@@H]1CN1C(=O)C(=O)NC[C@@H]1Cc1ccccc1)N1C[C@H](Cc2ccccc2)N(CC2CCCCCC2)C(=O)C1=O | -1.4 | 10.3* | 6.5 | -38.9
Cc1cccc(-c2cc3nc(-c4ccccc4)cc(N4CCC5(CC4)OCCO5)n3n2)c1 | 0.9 | 12.0* | -3.7 | 10.4
CSc1ccc(/C=C2\C(=N)N3N=C(CC(=O)N4CCOCC4)SC3=NC2=O)cc1 | -1.6 | 11.9* | 8.0 | -36.7
Cc1ccc(C)c(S(=O)(=O)N2CCCCC2CCNC(=O)C(=O)NCc2ccncc2)c1 (stereo unspecified) | 3.0 | 3.9 | -16.3 | -9.8
C=CCOc1ccc(/C=N/n2nnnc2N)cc1OC | -1.7 | 1.4 | 8.3 | -4.8
O=C(Cc1c[nH]c2ccccc12)NCc1ccncc1 | -0.5 | 10.9* | 2.3 | 17.1
O=C(/C=C/c1ccc(Br)cc1)NC1CCCCCC1 | 1.4 | 13.7* | -7.3 | -18.4
CCCN1CCC(NC(=O)Cc2ccc(C)cc2)CC1 | 3.0 | 0.0 | -14.6 | 0.0
CC(=O)c1cc(-c2ccccc2)n(CC(=O)N2CCCCC2)c1C | -0.1 | 11.8* | 0.4 | -38.4
COC(=O)C1CC(c2ccc(Cl)cc2)=NO1 (stereo unspecified) | -2.4 | 1.2 | 11.2 | 7.1
Cc1cccc(NC(=O)c2nc[nH]c2C(=O)N[C@@H](CC(C)C)C(=O)OC(C)(C)C)c1 | 1.2 | 2.7 | -5.4 | 2.7

Assay outcomes as filed in PubChem BioAssay.
